High-throughput results: PubChem BioAssay, National Center for Advancing Translational Sciences (NCATS)
This is a sample that favours compounds with a hit; in the whole collection about 2.1% have one here.
TDP-43 yeast inh: rescues yeast growth from TDP-43 toxicity | TDP-43 expressing yeast growth rescue, BacTiter-Glo, 24 h | Potency, µM (doses to about 46.1 µM), actives largely listed as activators | actives 1.8% (n = 410,000) | AID 652104; note: nearly all actives have a fitted effect of over 50% in size
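Yeast cells expressing TDP-43 under galactose induction are exposed to compounds for 24 hr at 30 deg C. BacTiter-Glo luminescence measures growth, so protective compounds score as activators.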
aSyn yeast inh: inhibitors of alpha-synuclein toxicity in yeast; Yeast expressing alpha-synuclein, growth rescue, BacTiter-Glo, 24 h; Potency, µM (highest dose often 46.1 µM), most hits filed as activators; actives 0.14% (n = 370,000); note: nearly all actives have a fitted effect of over 65% in size
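Readout is rescue of growth in alpha-synuclein-expressing yeast, so inhibitors of toxicity appear as activators. Growth after 24 hr at 30 deg C in galactose medium is quantified by luminescence.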
FUS yeast rescue: FUS proteinopathy suppression in yeast; actives 0.24% (n = 390,000); AID 1347120; Potency, µM (highest dose often 76.6 µM), most hits filed as activators; S. cerevisiae FUS-expressing, growth rescue, OD600, 24 h; note: nearly all actives have a fitted effect of over 55% in size
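Cultures pregrown in 2.5% raffinose medium are shifted to minimal medium containing 2% galactose to express toxic FUS. Compounds are tested at several concentrations. After 24hr at 30C, growth is quantified at 600 nm absorbance.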
Abeta rescue: A-beta toxicity reversal in yeast | Potency, µM (series often up to 46.1 µM), hits mostly activators | yeast expressing A-beta42, growth rescue, OD600, 48 h; response scale: 0% DMSO, 100% iron-clioquinol control | AID 1347071 | actives 0.063% (n = 410,000); note: nearly all actives have a fitted effect of over 55% in size
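Yeast growth medium received pinned compounds, then yeast cells expressing toxic A-beta were added; plates incubated at 30 C for 48 hr. Growth read as absorbance at 600 nm, normalized to DMSO and equimolar FeCl3 plus clioquinol controls.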
Numbers stand for hits. Calls come from the whole dose curve; as a rule, active = well fitted curve in the direction sought with a large enough effect; inconclusive = small, poorly fitted or top-dose-only effect, or another doubt; inactive = no such curve, though single readings can be large; an effect the other way counts as inactive or inconclusive.

For Fc1ccc(-c2nc3c4ccccc4ccn3c2Cc2cccc(Cl)c2)cc1 the results were TDP-43 yeast inh 14µM, aSyn yeast inh inactive, FUS yeast rescue inactive and Abeta rescue inactive.
CC(=O)c1cc(-c2ccccc2)c(=O)n2c1CCC2 was read as FUS yeast rescue inactive.
For COc1ccc(NC(=O)C2CCCN2S(=O)(=O)c2ccc3c(c2)CCCC(=O)N3)cc1Cl (configuration not stated) the results were TDP-43 yeast inh inactive, FUS yeast rescue inactive and Abeta rescue inactive.
COc1ccc(S(=O)(=O)N2CCCC2)cc1NC(=O)c1ccccc1F was read as TDP-43 yeast inh inactive, aSyn yeast inh inactive, FUS yeast rescue inactive and Abeta rescue inactive.
For O/N=C/c1ccnc(SCc2ccccc2)n1 the results were TDP-43 yeast inh 11.2µM, aSyn yeast inh inactive, FUS yeast rescue inactive and Abeta rescue inactive.
`COc1ccc(CN2CSC(=S)N(Cc3ccccc3)C2)cc1` gave TDP-43 yeast inh inconclusive, aSyn yeast inh inactive and FUS yeast rescue inactive.
For COc1ccc(C=NNC(=O)c2cc(-c3ccc(C)c(C)c3)n[nH]2)cc1OCc1ccccc1 the results were FUS yeast rescue inactive.
`Cc1ccccc1-c1cccc([C@@H]2C[C@H]3[C@H](CON3C)CN2Cc2cc(Cl)cc(Cl)c2)c1` gave TDP-43 yeast inh 20µM, aSyn yeast inh inactive, FUS yeast rescue inactive and Abeta rescue inactive.
Screening O=C(c1noc2c1CCCCC2)N1CCN(c2cccc(C(F)(F)F)c2)CC1 returned TDP-43 yeast inh inconclusive, FUS yeast rescue inactive and Abeta rescue inactive.
Cc1cccc(C)c1NC(=O)C(c1ccc(C#N)cc1)n1c(=O)c(-c2cc3ccccc3[nH]2)nc2ccccc21 (configuration not stated) was read as TDP-43 yeast inh 10µM, aSyn yeast inh inactive, FUS yeast rescue inactive and Abeta rescue inconclusive.
Screening CCc1ccc(NC2CC(=O)N(CCc3ccc(OC)c(OC)c3)C2=O)cc1 (configuration not stated) returned TDP-43 yeast inh 17.8µM, aSyn yeast inh inactive, FUS yeast rescue inactive and Abeta rescue inactive.
COc1ccc(CCCC(=O)NCc2ccccc2)cc1C was read as TDP-43 yeast inh 17.8µM, aSyn yeast inh inactive and Abeta rescue inactive.
Screening Cc1ccc(-c2nc3ccccc3c(=O)n2O)cc1 returned TDP-43 yeast inh inactive, aSyn yeast inh 20µM, FUS yeast rescue inactive and Abeta rescue inactive.
`COc1ccc(C(=O)NNC(=S)NC(=O)/C=C/c2cccs2)cc1` gave TDP-43 yeast inh inconclusive, aSyn yeast inh 7.1µM, FUS yeast rescue inactive and Abeta rescue 8.9µM.
CCCCNc1c(-c2ccc(SC3CCCCC3)cc2)nc2cnccn12 was read as TDP-43 yeast inh 22µM, aSyn yeast inh inactive, FUS yeast rescue inconclusive and Abeta rescue inactive.
Screening Cc1ccc(C2=CC(=O)C[C@H](c3ccc4c(c3)OCO4)C2)cc1 returned TDP-43 yeast inh 13µM, aSyn yeast inh inactive, FUS yeast rescue inactive and Abeta rescue inactive.
Screening c1ccc(-n2nnnc2-c2cnc(-c3cccnc3)nc2-c2cccs2)cc1 returned TDP-43 yeast inh 32µM, aSyn yeast inh inactive, FUS yeast rescue inconclusive and Abeta rescue inactive.
For O=C(NCCNc1ccc([N+](=O)[O-])cc1C(F)(F)F)c1ccccc1 the results were TDP-43 yeast inh 22µM, aSyn yeast inh inactive and Abeta rescue inactive.
For CCc1ccccc1N(CC)C(=O)Cn1nc(Cc2ccncc2)c2ccccc2c1=O the results were TDP-43 yeast inh inactive, FUS yeast rescue inactive and Abeta rescue inactive.
For Oc1ccc(Br)cc1/C=N/NC(=S)NCCc1ccccc1 the results were TDP-43 yeast inh inactive, aSyn yeast inh inactive, FUS yeast rescue inactive and Abeta rescue inconclusive.
Cc1ccc(S(=O)(=O)N(C)CCN(C)c2nc(-c3cccs3)nc3ccccc23)cc1 was read as aSyn yeast inh inactive.
For O=C(CSc1nnc(COc2ccc(Cl)cc2)n1Cc1ccco1)Nc1ccc2c(c1)OCO2 the results were FUS yeast rescue inactive.
`COc1cc2c(NC3CCN(C)CC3)nc(N3CCCN(C)CC3)nc2cc1OCc1ccccc1` gave aSyn yeast inh inactive.
For CN(C)c1ccc(NC(=S)NCC2CCCO2)cc1 (configuration not stated) the results were TDP-43 yeast inh inactive, aSyn yeast inh inactive, FUS yeast rescue inactive and Abeta rescue inactive.
Cc1ccc(Oc2ncnc(N)c2[N+](=O)[O-])cc1C was read as TDP-43 yeast inh 11µM, aSyn yeast inh inactive, FUS yeast rescue inactive and Abeta rescue inactive.
`CCOc1cc(N2CCOCC2)c(OCC)cc1NC(=O)COC(=O)CCOc1ccc(C(C)(C)C)cc1` gave TDP-43 yeast inh 22µM, aSyn yeast inh inactive, FUS yeast rescue inactive and Abeta rescue inactive.
